Measurements published in PubChem BioAssay (Tox21).
Values joined by “and” are separate entries in the source; they are usually repeats but may differ in a detail not shown here. Equal entries are not always repeated. Inconclusive results are not listed. Entries that show only a call come without a potency. Some compounds were tested as several samples or in several runs, with calls that do not always agree. Active and inactive are the calls of the source. Unless noted, calls follow the shape of the dose curve; as a rule, active = well fitted curve in the direction sought with a large enough effect in the repeat runs; inconclusive = weak or mixed curves; inactive = no such curve, though single readings can be large; an effect the other way counts as inactive or inconclusive.

Assays:
[1] = qHTS assay to identify small molecule antagonists of the sonic hedgehog signaling (Shh) pathway (AID 1259369; calls by dose curve; also: nearly all actives have a fitted effect of over 45% in size; also: potency is read from the fitted curve at half-maximal effect)
In short: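 Stable Gli1-Luc reporter NIH/3T3 clone; quantitative HTS in stimulated mode with conditioned medium. Luminescence measured after 24hr compound treatment at 37 C.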

[2] = target: Estrogen receptor beta (Homo sapiens) (UniProt Q92731); experiment: qHTS assay to identify small molecule agonists of the estrogen receptor beta (ER-beta) signaling pathway (AID 1259377; active = well fitted activation curve with a large enough effect in the signal ratio in the repeat runs, not every such curve was filed as active; the % refers to the signal ratio)
In short: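 HEK293T ER-beta-UAS-bla; 2% charcoal-stripped FBS; cells pre-incubated 6 hr, compound 16 hr, 37C/5% CO2; LiveBLAzer B/G FRET substrate 2 h RT; fluorescence intensity read.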

[3] = target: Estrogen receptor beta (Homo sapiens) (UniProt Q92731); experiment: qHTS assay to identify small molecule antagonists of the estrogen receptor beta (ER-beta) signaling pathway (AID 1259378; active = well fitted inhibition curve with a large enough effect in the signal ratio in the repeat runs, not every such curve was filed as active; the % refers to the signal ratio)
In short: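 Antagonist mode: compounds added to beta-lactamase reporter HEK293T ER-beta-UAS cells stimulated with E2 (1nM final), 16 hr at 37C. LiveBLAzer B/G FRET substrate, 2 hours room temperature, fluorescence read-out.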

[4] = qHTS assay to identify small molecule agonists of the androgen receptor (AR) signaling pathway in the presence of an antagonist - cell viability counter screen (AID 1259379);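 also: MDA-kb2 human breast cancer cells carrying an MMTV luciferase reporter; series mostly up to about 92 µM; nearly all actives have a fitted effect of over 25% in size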
In short: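 Nilutamide-containing (3.0uM final) MDA-kb2 cultures, 3,000 cells/well, were treated with compounds across 15 concentrations. After 16 hr at 37C with no CO2, cell viability was determined by CellTiter-Fluor fluorescence in the luciferase assay wells.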

[5] = qHTS assay to identify small molecule agonists of the estrogen receptor beta (ER-beta) signaling pathway - cell viability counter screen (AID 1259380); also: nearly all actives have a fitted effect of over 30% in size
In short: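 Steps: plate ER-beta-UAS-bla HEK293T cells, rest 6 hr; add compounds in DMSO; incubate 16 hr at 37C, 5% CO2; add FRET substrate 2 hr; add CellTiter-Glo, wait 30 min at room temperature; read luminescence.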

[6] = qHTS assay to identify small molecule antagonists of the estrogen receptor beta (ER-beta) signaling pathway - cell viability counter screen (AID 1259382);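 also: HEK293T cells carrying ER-beta-UAS-bla reporter stimulated with estradiol; series mostly up to about 92 µM; nearly all actives have a fitted effect of over 55% in size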
In short: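 Viability is scored by CellTiter-Glo luminescence (30 min, room temperature) in ER-beta-UAS-bla HEK293T wells already read for reporter fluorescence. Compound exposure lasts 16 hr at 37C alongside 1nM 17-beta-estradiol in charcoal-stripped serum medium.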

[7] = target: Estrogen receptor (Homo sapiens) (UniProt P03372); experiment: qHTS assay to identify small molecule agonists of the estrogen receptor alpha (ER-alpha) signaling pathway in the presence of an antagonist (AID 1259383; calls by dose curve; also: top concentration of the series differs between compounds; nearly all actives have a fitted effect of over 15% in size)
In short: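 Readout was ERE-driven luciferase luminescence in VM7Luc4E2 cells, which express full-length ER-alpha endogenously. Compounds were tested at 15 concentrations for 22hr alongside 10.0nM ICI-182,780 (final concentration).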

[8] = qHTS assay to identify small molecule agonists or antagonists of the thyroid stimulating hormone receptor (TSHR) signaling pathway - wild type cell line counter screen (AID 1259384; calls by dose curve; also: potency is read from the fitted curve at half-maximal effect)
In short: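 Counter screen in untransfected Hek293: compounds (15-point titration, triplicate) plus phosphodiesterase inhibitor Ro20-1724 added after 18 h plating; 30 min RT. Intracellular cAMP via competitive d2/cryptate immunoassay, 1 h incubation.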

[9] = target: Thyrotropin receptor (Homo sapiens) (UniProt P16473); experiment: qHTS assay to identify small molecule antagonists of the thyroid stimulating hormone receptor (TSHR) signaling pathway (AID 1259385; calls by dose curve; also: nearly all actives have a fitted effect of over 20% in size)
In short: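 Antagonist mode: compound-treated TSHR-expressing HEK293 cells were stimulated with 1.5 ng/mL TSH (final) in presence of Ro20-1724 for 30 min at RT. HTRF cAMP detection after 1 h; each compound tested at 15 concentrations, triplicate.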

[10] = qHTS assay to identify small molecule agonists of the estrogen receptor alpha (ER-alpha) signaling pathway in the presence of an antagonist - cell viability counter screen (AID 1259386);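 also: cells exposed to compounds for 22 h at 37 °C before the viability read; nearly all actives have a fitted effect of over 30% in size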; also: potency is read from the fitted curve at half-maximal effect
In short: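 In this counter screen, compound effects on VM7Luc4E2 viability were tested in the presence of the antagonist ICI-182,780 at 10.0nM final. Compounds were dosed at 15 concentrations, exposure lasted 22hr, and the CellTiter-Fluor signal was read.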

[11] = target: Progesterone receptor (Homo sapiens) (UniProt P06401); experiment: qHTS assay to identify small molecule agonists of the progesterone receptor (PR) signaling pathway (AID 1346784; calls by dose curve; also: nearly all actives have a fitted effect of over 30% in size; also: potency is read from the fitted curve at half-maximal effect)
In short: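 Beta-lactamase reporter read-out: after 16 hr compound treatment at 37C and a further 2 hr at room temperature with LiveBLAzer B/G FRET substrate, fluorescence was measured in PR-UAS-bla HEK 293T cells grown in 2% charcoal-stripped serum.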

[12] = target: Progesterone receptor (Homo sapiens) (UniProt P06401); experiment: qHTS assay to identify small molecule antagonists of the progesterone receptor (PR) signaling pathway (AID 1346795; active = well fitted inhibition curve with a large enough effect in the signal ratio in the repeat runs, not every such curve was filed as active; the % refers to the signal ratio; also: potency is read from the fitted curve at half-maximal effect)
In short: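 Read-out is fluorescence from the LiveBLAzer B/G FRET substrate, cleaved by a UAS-controlled beta-lactamase in PR-UAS-bla HEK293T cells after 16 hr exposure to compound plus 1 nM promegestone (final), followed by 2 hr at room temperature.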

[13] = qHTS assay to identify small molecule antagonists of the progesterone receptor (PR) signaling pathway - cell viability counter screen (AID 1346798);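 also: HEK293T PR-UAS-bla cells stimulated with the agonist R5020; series mostly up to about 92 µM; nearly all actives have a fitted effect of over 50% in size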
In short: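 HEK293T PR-UAS-bla, 2% charcoal-stripped FBS; 4 hr pre-plate; cpd + R5020, 16 h 37C; LiveBLAzer read first; then CellTiter-Glo 30 min RT, luminescence.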

[14] = qHTS assay to identify small molecule agonists of the progesterone receptor (PR) signaling pathway - cell viability counter screen (AID 1346799; calls by dose curve; also: nearly all actives have a fitted effect of over 45% in size)
In short: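 Luminescence from CellTiter-Glo, added after the beta-lactamase FRET read in the same wells, gave cytotoxicity in PR-UAS-bla HEK293T cells treated with compounds for 16 hr at 37C.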

[15] = qHTS assay to identify small molecule antagonists of the TGF-beta/Smad signaling pathway - cell viability counter screen (AID 1346824); also: nearly all actives have a fitted effect of over 50% in size
In short: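 Cytotoxicity counter-screen run in the same wells as the beta-lactamase Smad reporter read: CellTiter-Glo luminescence after 30 min at room temperature. HEK 293T SBE-bla cells had 5 hr compound exposure at 37 C with TGF-beta1 (0.25 ng/mL stock).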

[16] = qHTS assay to identify small molecule agonists of the TGF-beta/Smad signaling pathway (AID 1346859; active = well fitted activation curve with a large enough effect in the signal ratio in the repeat runs, not every such curve was filed as active; the % refers to the signal ratio; also: series mostly up to about 77 µM)
In short: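 SBE-bla HEK 293T, 4,000 cells/well, plated o/n; cpd in DMSO, 5 hr, 37 C/5% CO2; B/G FRET substrate 2 hr RT; ex 405, em 460/530 nm.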

[17] = qHTS assay to identify small molecule agonists of the TGF-beta/Smad signaling pathway - cell viability counter screen (AID 1346829); also: top concentration of the series differs between compounds; nearly all actives have a fitted effect of over 45% in size
In short: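 Compound-treated SBE-bla HEK 293T cells (5 hr, 37 C) were assessed for viability with CellTiter-Glo in parallel with the reporter read.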

[18] = target: Thyrotropin-releasing hormone receptor (Homo sapiens) (UniProt P34981); experiment: qHTS assay to identify small molecule antagonists of the thyrotropin-releasing hormone receptor (TRHR) signaling pathway (AID 1346877; active = well fitted inhibition curve with a large enough effect in the repeat runs, not every such curve was filed as active; also: series mostly up to about 51 µM)
In short: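 Kinetic fluorescence (3 min, 1 s resolution) following stimulation with TRH at 1 nM final; HEK293 cells bearing human TRHR; 5 min compound preincubation at RT; concentration-response over 15 points, triplicates.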

[19] = target: Androgen receptor (Homo sapiens) (UniProt P10275); experiment: qHTS assay to identify small molecule agonists of the androgen receptor (AR) signaling pathway in the presence of an antagonist (AID 1259381; calls by dose curve; also: nearly all actives have a fitted effect of over 15% in size)
In short: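 Reporter-gene luminescence from MDA-kb2 cells exposed 16hr at 37C (0% CO2) to 15-point compound titrations with 3.0uM final nilutamide as AR antagonist.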

Estrogen receptor beta (Homo sapiens), sequence (Q92731 whole entry, looked up): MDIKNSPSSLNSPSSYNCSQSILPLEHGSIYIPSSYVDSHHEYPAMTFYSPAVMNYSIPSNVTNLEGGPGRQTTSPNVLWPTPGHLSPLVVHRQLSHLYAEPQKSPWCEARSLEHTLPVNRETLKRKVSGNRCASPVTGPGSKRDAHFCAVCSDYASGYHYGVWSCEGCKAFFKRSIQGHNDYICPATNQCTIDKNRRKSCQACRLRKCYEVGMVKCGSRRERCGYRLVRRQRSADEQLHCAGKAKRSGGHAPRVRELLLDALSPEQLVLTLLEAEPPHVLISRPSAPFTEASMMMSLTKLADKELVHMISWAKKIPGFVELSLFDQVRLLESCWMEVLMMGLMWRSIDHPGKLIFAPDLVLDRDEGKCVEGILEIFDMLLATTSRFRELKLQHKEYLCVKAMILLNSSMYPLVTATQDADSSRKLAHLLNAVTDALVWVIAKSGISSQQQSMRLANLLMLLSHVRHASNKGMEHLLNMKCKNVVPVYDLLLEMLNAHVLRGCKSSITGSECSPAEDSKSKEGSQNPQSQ
Progesterone receptor (Homo sapiens), sequence (P06401 whole entry, looked up): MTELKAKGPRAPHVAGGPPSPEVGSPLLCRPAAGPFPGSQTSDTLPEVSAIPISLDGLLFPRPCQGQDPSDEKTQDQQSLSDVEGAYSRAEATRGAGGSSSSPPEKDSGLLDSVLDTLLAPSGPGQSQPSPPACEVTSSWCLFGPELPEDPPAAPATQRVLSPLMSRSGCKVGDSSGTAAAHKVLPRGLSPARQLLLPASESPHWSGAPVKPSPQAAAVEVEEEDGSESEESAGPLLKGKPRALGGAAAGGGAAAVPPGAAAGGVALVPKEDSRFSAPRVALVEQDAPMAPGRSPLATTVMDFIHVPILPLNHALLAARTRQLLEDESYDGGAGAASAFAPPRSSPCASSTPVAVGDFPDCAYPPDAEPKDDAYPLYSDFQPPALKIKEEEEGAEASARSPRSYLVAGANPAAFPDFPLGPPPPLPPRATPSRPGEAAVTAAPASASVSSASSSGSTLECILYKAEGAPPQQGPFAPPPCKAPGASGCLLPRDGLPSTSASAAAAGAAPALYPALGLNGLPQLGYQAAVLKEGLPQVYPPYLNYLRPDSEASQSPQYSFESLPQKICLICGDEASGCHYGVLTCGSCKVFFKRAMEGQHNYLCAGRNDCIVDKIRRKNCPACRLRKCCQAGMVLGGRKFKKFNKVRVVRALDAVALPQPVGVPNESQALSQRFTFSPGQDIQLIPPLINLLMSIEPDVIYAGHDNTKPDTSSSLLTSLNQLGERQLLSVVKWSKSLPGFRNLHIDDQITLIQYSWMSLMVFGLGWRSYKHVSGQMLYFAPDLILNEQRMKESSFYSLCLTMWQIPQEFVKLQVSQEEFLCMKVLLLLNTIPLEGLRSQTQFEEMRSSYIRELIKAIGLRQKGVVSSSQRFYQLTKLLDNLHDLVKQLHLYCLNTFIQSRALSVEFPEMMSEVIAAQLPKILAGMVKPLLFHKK
Estrogen receptor (Homo sapiens), sequence (P03372 whole entry, looked up): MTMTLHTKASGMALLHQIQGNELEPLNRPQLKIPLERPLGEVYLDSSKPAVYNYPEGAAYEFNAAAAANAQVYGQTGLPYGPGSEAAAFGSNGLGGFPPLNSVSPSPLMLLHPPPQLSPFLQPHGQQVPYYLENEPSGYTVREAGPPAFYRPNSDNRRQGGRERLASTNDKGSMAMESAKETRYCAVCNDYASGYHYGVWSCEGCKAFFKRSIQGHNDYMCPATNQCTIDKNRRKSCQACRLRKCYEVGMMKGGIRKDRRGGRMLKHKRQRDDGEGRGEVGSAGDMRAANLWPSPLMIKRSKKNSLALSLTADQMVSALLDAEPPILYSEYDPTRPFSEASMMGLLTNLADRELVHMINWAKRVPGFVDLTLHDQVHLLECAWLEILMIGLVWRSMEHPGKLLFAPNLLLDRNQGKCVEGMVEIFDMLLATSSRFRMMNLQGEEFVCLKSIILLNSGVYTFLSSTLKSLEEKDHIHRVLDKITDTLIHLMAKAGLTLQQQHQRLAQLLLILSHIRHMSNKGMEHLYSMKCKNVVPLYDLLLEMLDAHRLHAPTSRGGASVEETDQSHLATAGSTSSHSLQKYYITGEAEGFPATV
Androgen receptor (Homo sapiens), sequence (P10275 whole entry, looked up): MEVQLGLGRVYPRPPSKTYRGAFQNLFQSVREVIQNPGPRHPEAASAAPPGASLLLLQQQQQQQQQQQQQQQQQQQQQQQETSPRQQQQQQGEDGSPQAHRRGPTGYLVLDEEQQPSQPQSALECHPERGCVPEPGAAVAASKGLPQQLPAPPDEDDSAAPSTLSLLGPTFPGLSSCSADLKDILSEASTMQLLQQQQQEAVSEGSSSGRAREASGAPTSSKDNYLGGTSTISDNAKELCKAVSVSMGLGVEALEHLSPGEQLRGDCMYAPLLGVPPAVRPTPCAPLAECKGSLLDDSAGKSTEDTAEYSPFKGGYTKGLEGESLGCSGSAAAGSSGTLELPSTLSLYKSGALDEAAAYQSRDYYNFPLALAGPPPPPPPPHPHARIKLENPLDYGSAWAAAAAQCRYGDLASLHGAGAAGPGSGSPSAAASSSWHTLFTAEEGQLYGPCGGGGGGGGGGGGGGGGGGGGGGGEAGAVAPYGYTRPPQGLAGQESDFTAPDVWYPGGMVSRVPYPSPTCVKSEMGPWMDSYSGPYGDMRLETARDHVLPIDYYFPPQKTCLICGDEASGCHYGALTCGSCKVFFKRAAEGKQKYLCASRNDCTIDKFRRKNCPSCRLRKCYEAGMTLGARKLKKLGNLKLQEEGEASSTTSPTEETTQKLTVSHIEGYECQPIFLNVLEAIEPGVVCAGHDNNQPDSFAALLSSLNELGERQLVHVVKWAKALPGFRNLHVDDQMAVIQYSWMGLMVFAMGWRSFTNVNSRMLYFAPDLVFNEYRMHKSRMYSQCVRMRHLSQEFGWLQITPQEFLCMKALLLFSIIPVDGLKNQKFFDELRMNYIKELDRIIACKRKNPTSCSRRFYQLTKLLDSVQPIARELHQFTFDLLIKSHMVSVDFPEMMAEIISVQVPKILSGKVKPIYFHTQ
Thyrotropin receptor (Homo sapiens), sequence (P16473 whole entry, looked up): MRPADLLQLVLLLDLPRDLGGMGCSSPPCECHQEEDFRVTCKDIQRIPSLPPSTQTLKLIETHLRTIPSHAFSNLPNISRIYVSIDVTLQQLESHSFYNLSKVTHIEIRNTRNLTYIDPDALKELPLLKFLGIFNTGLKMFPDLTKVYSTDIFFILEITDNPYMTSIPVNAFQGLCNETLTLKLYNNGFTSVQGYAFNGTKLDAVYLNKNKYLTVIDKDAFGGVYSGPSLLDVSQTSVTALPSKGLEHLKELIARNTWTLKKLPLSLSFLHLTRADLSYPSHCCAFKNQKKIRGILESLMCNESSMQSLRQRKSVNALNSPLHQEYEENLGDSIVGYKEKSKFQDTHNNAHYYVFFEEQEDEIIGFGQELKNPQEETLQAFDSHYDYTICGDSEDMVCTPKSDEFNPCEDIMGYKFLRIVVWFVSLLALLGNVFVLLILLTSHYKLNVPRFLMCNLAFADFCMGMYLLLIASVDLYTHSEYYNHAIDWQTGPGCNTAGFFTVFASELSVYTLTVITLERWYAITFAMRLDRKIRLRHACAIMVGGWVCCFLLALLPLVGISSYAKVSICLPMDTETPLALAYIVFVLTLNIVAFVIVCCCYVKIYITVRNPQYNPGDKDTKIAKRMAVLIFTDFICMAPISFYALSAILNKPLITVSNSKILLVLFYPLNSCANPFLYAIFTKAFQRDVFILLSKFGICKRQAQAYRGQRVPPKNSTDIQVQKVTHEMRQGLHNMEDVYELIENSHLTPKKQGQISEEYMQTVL
Thyrotropin-releasing hormone receptor (Homo sapiens), sequence (P34981 whole entry, looked up): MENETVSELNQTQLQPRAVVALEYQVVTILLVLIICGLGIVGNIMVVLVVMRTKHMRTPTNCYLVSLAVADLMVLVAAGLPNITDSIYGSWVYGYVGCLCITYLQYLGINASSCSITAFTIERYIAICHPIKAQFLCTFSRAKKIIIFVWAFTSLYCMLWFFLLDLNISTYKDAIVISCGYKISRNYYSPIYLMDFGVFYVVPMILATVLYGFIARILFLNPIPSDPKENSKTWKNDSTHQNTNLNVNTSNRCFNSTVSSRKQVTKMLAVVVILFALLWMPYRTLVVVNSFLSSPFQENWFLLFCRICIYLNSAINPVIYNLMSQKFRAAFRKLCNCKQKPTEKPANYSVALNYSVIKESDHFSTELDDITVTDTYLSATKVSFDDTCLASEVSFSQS

| Compound | Potency [1] | outcome [2] | Potency [3] | Potency [4] | Potency [5] | Potency [6] | Potency [7] | Potency [8] | outcome [9] | Potency [10] | Potency [11] | Potency [12] | Potency [13] | Potency [14] | Potency [15] | outcome [16] | Potency [17] | outcome [18] | outcome [19] |
| --- | --- | --- | --- | --- | --- | --- | --- | --- | --- | --- | --- | --- | --- | --- | --- | --- | --- | --- | --- |
| Oc1cccc(O)c1 | inactive | inactive | inactive | inactive | inactive | inactive | inactive | inactive | inactive | inactive | inactive | inactive | inactive | inactive | inactive | inactive |  |  |  |
| Cc1c(N(C)CS(=O)(=O)O)c(=O)n(-c2ccccc2)n1C | inactive | inactive | inactive | inactive | inactive | inactive |  | inactive | inactive | inactive | inactive | inactive | inactive | inactive | inactive | inactive | inactive | inactive |  |
| CCn1cc(C(=O)O)c(=O)c2ccc(C)nc21 | inactive | inactive | inactive | inactive | inactive | inactive | inactive | inactive | inactive | inactive | inactive | inactive | inactive |  | inactive | inactive | inactive | inactive |  |
| CC(C)Cc1ccc(C(C)C(=O)O)cc1 (stereo unspecified) | inactive | inactive | inactive | inactive | inactive | inactive | inactive | inactive | inactive | inactive | inactive | inactive | inactive | inactive |  | inactive |  | inactive |  |
| C=CCOC(=O)CC(C)C | inactive | inactive | inactive | inactive | inactive | inactive | inactive | inactive | inactive | inactive | inactive | inactive | inactive |  | inactive | inactive | inactive | inactive |  |
| C[C@]12C[C@H](O)[C@H]3[C@@H](CCC4=CC(=O)CC[C@@]43C)[C@@H]1CC[C@@H]2C(=O)CO | 2.44 µM (active) and 344 nM (active) and 750 nM (active) | inactive | inactive | inactive | inactive | inactive | inactive | inactive | inactive | inactive | 971 nM (active) | inactive | inactive |  | inactive | inactive | inactive |  |  |
| CCCCCCCCCCCCCC(=O)OC(C)C | inactive | inactive | inactive | inactive | inactive | inactive | inactive | inactive | inactive | inactive | inactive | inactive | inactive | inactive | inactive | inactive |  |  | inactive |
| Cc1cnc(NC(=O)C2=C(O)c3ccccc3S(=O)(=O)N2C)s1 | inactive | inactive | inactive | inactive | inactive | inactive | inactive |  |  | 43.4 µM (active) and inactive | inactive | inactive | inactive |  |  | inactive |  | inactive |  |
| C=CC(=O)NC(C)(C)CS(=O)(=O)O | inactive | inactive | inactive | inactive | inactive | inactive | inactive | inactive | inactive | inactive | inactive | inactive | inactive | inactive | inactive | inactive | inactive |  |  |
| CC(=O)Oc1ccccc1C(=O)O | inactive | inactive | inactive | inactive | inactive | inactive | inactive | inactive | inactive | inactive | inactive | inactive | inactive |  | inactive | inactive | inactive |  | inactive |
| Cc1cccc(C)c1O | inactive | inactive | inactive | inactive | inactive | inactive | inactive |  |  | inactive | inactive | inactive | inactive | inactive | inactive | inactive | inactive | inactive | inactive |
| CC(C)(C)NCC(O)c1ccc(O)c(CO)c1 (stereo unspecified) | inactive | inactive | inactive | inactive | inactive | inactive | inactive | 15.8 nM (active) and 37.6 nM (active) | inactive | inactive | inactive | inactive | inactive |  | inactive | inactive |  | inactive |  |
| COC1=CC(=O)C[C@@H](C)[C@]12Oc1c(Cl)c(OC)cc(OC)c1C2=O | 4.29 µM (active) and 13.7 µM (active) | inactive | inactive | inactive | inactive | inactive | inactive | inactive | inactive | inactive | inactive | 27.1 µM (active) and 30.6 µM (active) | inactive | inactive | inactive | inactive |  | inactive |  |
| C[C@]12C=CC(=O)C=C1CC[C@@H]1[C@@H]2C(=O)C[C@@]2(C)[C@H]1CC[C@]2(O)C(=O)CO | inactive | inactive | inactive | inactive | inactive | inactive | inactive | inactive | inactive | inactive | inactive |  | inactive |  | inactive | inactive | inactive |  |  |
| CC(=O)c1ccc(S(=O)(=O)NC(=O)NC2CCCCC2)cc1 | inactive | inactive | inactive | inactive | inactive | inactive | inactive | inactive | inactive | inactive | inactive | inactive | inactive |  | inactive | inactive | inactive | inactive | inactive |
| O=C1CCCCCN1 | 1.54 µM (active) and inactive | inactive | inactive | inactive | inactive | inactive |  | inactive | inactive | inactive | inactive | inactive | inactive |  | inactive | inactive | inactive |  |  |
